Reference: publication PMC11062922 (Nature Chemical Biology, 2023)
Like-named read-outs stand apart in the source and are kept apart here.

Assays:
Parameters in all cases: species or system human, MV4-11 + K-562 + COLO205 + SK-N-BE2 + OVCAR-8
AURKA = settings: read-out: apparent Kd, compound concentrations: 100 nM and 1000 nM (sheet 'Samples'), n = 1
AURKB = settings: read-out: apparent Kd, compound concentrations: 100 nM and 1000 nM (sheet 'Samples'), n = 1
CAMKK2 = settings: read-out: apparent Kd, compound concentrations: 100 nM and 1000 nM (sheet 'Samples'), n = 1
CDK2 = settings: read-out: apparent Kd; compound concentrations: 100 nM and 1000 nM (sheet 'Samples'), CATDS: 7.0892729990410901E-3; n = 1
CHEK1 = settings: read-out: apparent Kd, compound concentrations: 100 nM and 1000 nM (sheet 'Samples'), n = 1
IRAK3 = settings: read-out: apparent Kd, compound concentrations: 100 nM and 1000 nM (sheet 'Samples'), n = 1
PDGFRB = settings: read-out: apparent Kd; compound concentrations: 100 nM and 1000 nM (sheet 'Samples'), CATDS: 6.5181238774795402E-3; n = 1
PRKAG2 = settings: read-out: apparent Kd, compound concentrations: 100 nM and 1000 nM (sheet 'Samples'), n = 1
RPS6KA4 = settings: read-out: apparent Kd, compound concentrations: 100 nM and 1000 nM (sheet 'Samples'), n = 1
STK10 = settings: read-out: apparent Kd, compound concentrations: 100 nM and 1000 nM (sheet 'Samples'), n = 1
ATM = settings: read-out: apparent Kd, compound concentrations: 100 nM and 1000 nM (sheet 'Samples'), n = 1
CDC42BPA = settings: read-out: apparent Kd; compound concentrations: 100 nM and 1000 nM (sheet 'Samples'), CATDS: 1.08451954536147E-2; n = 1
CDC42BPB = settings: read-out: apparent Kd; compound concentrations: 100 nM and 1000 nM (sheet 'Samples'), CATDS: 1.55962433330884E-2; n = 1
CDC42BPG = settings: read-out: apparent Kd; compound concentrations: 100 nM and 1000 nM (sheet 'Samples'), CATDS: 2.2022337119778398E-2; n = 1
EPHA4 = settings: read-out: apparent Kd, compound concentrations: 100 nM and 1000 nM (sheet 'Samples'), n = 1
EPHA5 = settings: read-out: apparent Kd, compound concentrations: 100 nM and 1000 nM (sheet 'Samples'), n = 1
TNK2 = settings: read-out: apparent Kd, compound concentrations: 100 nM and 1000 nM (sheet 'Samples'), n = 1
PHKG2 = settings: read-out: apparent Kd, compound concentrations: 100 nM and 1000 nM (sheet 'Samples'), n = 1

COc1ccc(Nc2ncc(C#N)c(Nc3ccccc3C(N)=O)n2)cc1N1CCN(C)CC1.Cl [GSK1558669A]
potency estimated from few doses (AURKA; CATDS: 3.9666626948294099E-2): 12 nM | potency estimated from few doses (AURKB; CATDS: 1.8083134151289901E-2): 45.1 nM | potency estimated from few doses (CAMKK2; CATDS: 6.1789819356504504E-3): 1430 nM | potency estimated from few doses (CDK2): 671 nM | potency estimated from few doses (CHEK1; CATDS: 1.1194862883684801E-2): 137 nM | potency estimated from few doses (IRAK3; CATDS: 1.44351207371401E-2): 72.7 nM | potency estimated from few doses (PDGFRB): 1030 nM | potency estimated from few doses (PRKAG2; CATDS: 1.3647831185805001E-2): 82.8 nM | potency estimated from few doses (RPS6KA4; CATDS: 8.4346807860121598E-3): 330 nM | potency estimated from few doses (STK10; CATDS: 1.0596963300075399E-2): 159 nM

CN(c1ccc(NC(=O)Nc2cccc(Cl)c2)cc1)c1ccnc(N)n1.Cl [GW830707A]
potency estimated from few doses (ATM; CATDS: 7.3316367539925598E-2): 4.81 nM | potency estimated from few doses (AURKA; CATDS: 1.10158492855777E-2): 1100 nM | potency estimated from few doses (AURKB; CATDS: 1.11325754696811E-2): 1010 nM | potency estimated from few doses (CDC42BPA): 1270 nM | potency estimated from few doses (CDC42BPB): 126 nM | potency estimated from few doses (CDC42BPG): 40.9 nM | potency estimated from few doses (EPHA4; CATDS: 2.6652421745355599E-2): 26.2 nM | potency estimated from few doses (EPHA5; CATDS: 2.89918726046417E-2): 22 nM | potency estimated from few doses (TNK2; CATDS: 3.7589632297420301E-2): 13.5 nM

Clc1cc(Cl)cc(Nc2ccnc(Nc3cc(Cl)cc(Cl)c3)n2)c1 [GSK175726A]
potency estimated from few doses (ATM; CATDS: 2.7134606068091E-2): 77.5 nM | potency estimated from few doses (AURKA; CATDS: 1.16998692507499E-2): 470 nM | potency estimated from few doses (AURKB; CATDS: 1.17744273258488E-2): 461 nM | potency estimated from few doses (CAMKK2; CATDS: 8.7749844490250094E-3): 1420 nM | potency estimated from few doses (CHEK1; CATDS: 9.2936135533363204E-3): 1080 nM | potency estimated from few doses (EPHA4; CATDS: 2.4571343446097599E-2): 91.5 nM | potency estimated from few doses (EPHA5; CATDS: 1.7966956970046102E-2): 164 nM | potency estimated from few doses (PHKG2; CATDS: 8.5028793142563602E-3): 1680 nM | potency estimated from few doses (PRKAG2; CATDS: 2.5465407694982199E-2): 86.1 nM | potency estimated from few doses (RPS6KA4; CATDS: 8.4689848583526291E-3): 1720 nM | potency estimated from few doses (STK10; CATDS: 8.4721916216742802E-3): 1710 nM | potency estimated from few doses (TNK2; CATDS: 2.7223225317324601E-2): 77.1 nM

CCOC(=O)N1CCC(n2cnc(-c3ccc(F)cc3)c2-c2ccnc(N)n2)CC1 [SB-219952]
potency estimated from few doses (AURKA; CATDS: 9.8512895449749706E-3): 901 nM | potency estimated from few doses (CAMKK2; CATDS: 1.08972773288713E-2): 701 nM | potency estimated from few doses (CHEK1; CATDS: 8.4863258398705493E-3): 1390 nM | potency estimated from few doses (EPHA4; CATDS: 1.2785015902171799E-2): 493 nM | potency estimated from few doses (EPHA5; CATDS: 1.42398980321412E-2): 397 nM | potency estimated from few doses (PHKG2; CATDS: 9.7897546431884499E-3): 916 nM | potency estimated from few doses (PRKAG2; CATDS: 9.8371603155967009E-3): 905 nM | potency estimated from few doses (STK10; CATDS: 9.6073353466608804E-3): 964 nM | potency estimated from few doses (TNK2; CATDS: 1.6319458510121398E-2): 307 nM

Cl.Nc1c(C(=O)c2cccc(C#CCN3CCCCC3)c2)cnn1-c1ccc(F)cc1 [RO1154461-001]
potency estimated from few doses (ATM; CATDS: 2.8189903331148802E-2): 161 nM | potency estimated from few doses (AURKA; CATDS: 1.31144942702613E-2): 784 nM | potency estimated from few doses (CAMKK2; CATDS: 1.2329030932227101E-2): 934 nM | potency estimated from few doses (CHEK1; CATDS: 1.05759590598224E-2): 1550 nM | potency estimated from few doses (EPHA4; CATDS: 1.83423267934671E-2): 356 nM | potency estimated from few doses (EPHA5; CATDS: 2.15215497869925E-2): 260 nM | potency estimated from few doses (STK10; CATDS: 1.0028252220669101E-2): 1910 nM | potency estimated from few doses (TNK2; CATDS: 5.6879237534392203E-2): 56.1 nM

O=C1N=C(NCCc2ccc(Cl)cc2)S/C1=C\c1ccc2ncccc2c1 [RO4498479-000]
potency estimated from few doses (AURKA; CATDS: 1.0602350822893101E-2): 486 nM | potency estimated from few doses (AURKB; CATDS: 7.59982177866047E-3): 1200 nM | potency estimated from few doses (CAMKK2; CATDS: 9.9016852028132405E-3): 568 nM | potency estimated from few doses (CHEK1; CATDS: 7.8682297996918397E-3): 1070 nM | potency estimated from few doses (EPHA4; CATDS: 1.4543255052935199E-2): 263 nM | potency estimated from few doses (EPHA5; CATDS: 2.0414571032165901E-2): 153 nM | potency estimated from few doses (PHKG2; CATDS: 8.2148610451916008E-3): 932 nM | potency estimated from few doses (PRKAG2; CATDS: 1.04447346657642E-2): 503 nM | potency estimated from few doses (RPS6KA4; CATDS: 7.6189107816006501E-3): 1190 nM | potency estimated from few doses (STK10; CATDS: 8.8639953478003106E-3): 751 nM | potency estimated from few doses (TNK2; CATDS: 1.88242032678454E-2): 173 nM

Cc1ccc(Nc2ccnc(Nc3ccc4c(c3)CS(=O)(=O)C4)n2)cc1O.Cl [GW579362A]
potency estimated from few doses (AURKA; CATDS: 4.77260985286359E-2): 393 nM | potency estimated from few doses (IRAK3; CATDS: 4.4859937900589397E-2): 446 nM | potency estimated from few doses (STK10; CATDS: 3.2691719677524503E-2): 950 nM

CN(c1ccc(NC(=O)N2CCN(CCCN3CCOCC3)CC2)cc1)c1ccnc(Nc2ccc(CS(C)(=O)=O)cc2)n1.Cl [GW830899A]
potency estimated from few doses (AURKA; CATDS: 2.4317426688995499E-2): 955 nM | potency estimated from few doses (CAMKK2; CATDS: 1.7762622720353199E-2): 2190 nM | potency estimated from few doses (EPHA4; CATDS: 2.15154621578117E-2): 1270 nM | potency estimated from few doses (EPHA5; CATDS: 2.2767251891404602E-2): 1110 nM | potency estimated from few doses (TNK2; CATDS: 3.2652944878228798E-2): 544 nM
